Compound activity from PubChem BioAssay.
A selection: hits, their analogues and other compounds. The true share with any hit is near 27%.
CYP2C9 act – CYP2C9 (human) activation. actives 1.4% (n = 96,000). AID 1024. P11712. recombinant CYP2C9, luciferin-H conversion, luminescence; active compounds read high; factor 1 = untreated enzyme, 0 = blocked. activation factor at 5 µM;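 active means activation factor of 2 or more for CYP2C9 at a 5 µM dose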;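 further: 0 = sulfaphenazole-blocked wells and 1 = vehicle-only wells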
Target sequence (P11712 whole entry, looked up): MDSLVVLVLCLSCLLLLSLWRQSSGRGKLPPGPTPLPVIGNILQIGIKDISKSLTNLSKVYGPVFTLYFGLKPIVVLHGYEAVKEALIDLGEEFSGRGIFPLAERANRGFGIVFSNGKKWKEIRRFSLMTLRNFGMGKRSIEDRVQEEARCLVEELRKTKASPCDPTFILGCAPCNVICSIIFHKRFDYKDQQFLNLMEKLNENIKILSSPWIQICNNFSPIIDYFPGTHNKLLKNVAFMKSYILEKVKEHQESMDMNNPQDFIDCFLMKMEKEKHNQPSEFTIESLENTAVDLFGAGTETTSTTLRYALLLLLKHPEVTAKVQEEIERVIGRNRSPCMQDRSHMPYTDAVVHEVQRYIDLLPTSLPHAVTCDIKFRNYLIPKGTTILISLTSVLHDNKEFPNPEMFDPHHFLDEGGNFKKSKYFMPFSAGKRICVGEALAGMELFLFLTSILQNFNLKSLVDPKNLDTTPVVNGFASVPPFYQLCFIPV
Cav3 T inh – blocks human Cav3.2 T-type calcium channel; O95180; Cav3.2-expressing cells, Fluo-4 calcium fluorescence FDSS; active compounds read low; B-score at 10 µM; actives 4% (n = 100,000);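 active means single-dose well whose peak fluorescence ratio is a statistical outlier from its plate by either plate-standardised score or position-corrected B-score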
CYP2C9 inhib – blocks human cytochrome P450 2C9; P11712; CYP2C9 Supersomes, luciferin-H conversion, luminescence; inhibition, % at 5 µM; actives 20% (n = 96,000);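 active means blocking of liver enzyme CYP2C9 beyond about 50% at 5 µM, limit read from the data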
CYP2C19 activ – increases human CYP2C19 enzyme activity; P33261; 96,000 tested, under 10 active; activation factor at 5 µM; recombinant CYP2C19, luciferin-H EGE luminescence; active compounds read high; 0 = fully inhibited enzyme, 1 = untreated enzyme;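 active means activation factor of at least 2 at 5 µM in the primary screen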;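 further: 0 = wells with 2.5 mM tranylcypromine and 1 = vehicle-only wells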
CYP2C19 inhib – inhibitors of human CYP2C19 | P33261 | CYP2C19 Supersomes, luciferin-H EGE luminescence, 30 min | inhibition, % at 5 µM | actives 21% (n = 96,000);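 active means CYP2C19 inhibition above a set limit at 5 µM in the primary screen, cut at about 50% in these data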;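 further: plate controls were negative control wells for no effect and 2.5 mM tranylcypromine positive control for full effect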
Active calls of the source: *; nt = no result given.

SMILES | CYP2C9 act | Cav3 T inh | CYP2C9 inhib | CYP2C19 activ | CYP2C19 inhib
O=C(CSc1nc2ccccc2c(=O)n1C1CC1)NCc1ccccc1 | 0.7 | -0.98 | 30 | 0.6 | 39
CCOC(=O)c1oc2ccccc2c1NC(=O)c1ccc(Cl)s1 | 1 | -1.4 | 2 | 1.1 | -7
O=S(=O)(NCc1ccccn1)c1ccc2c(c1)OCCO2 | 1.4 | -0.048 | -42 | 0.2 | 83*
CCN(CC)C(=O)c1cccc(-c2ccc(OC)cc2)c1 | 0.6 | nt | 45 | 0.3 | 69*
COc1cccc(C(=O)Nc2cc(C)c3c(=O)oc4ccccc4c3n2)c1 | nt | 1.4 | nt | nt | nt
CCc1nccn1C(=O)c1cnn2c(C(F)F)cc(-c3ccccc3)nc12 | 0.9 | 0.089 | 9 | 1 | 4
Cc1ccc(-c2nn(CCC(=O)NCC3CCCO3)c(=O)c3ccccc23)cc1 (stereo not given) | 0.5 | -3.2 | 54* | 0.7 | 32
CC1(C)CC(=O)C(C2(O)C(=O)N(Cc3ccccc3)c3ccccc32)CO1 (stereo not given) | 0.7 | 0.36 | 35 | 0.4 | 63*
CC1CCCC(NC(=O)CCn2c(=O)oc3ccccc32)C1C (stereo not given) | 2* | 0.8 | -101 | 0.6 | 43
CNC(=O)CSCCn1c(SCC(=O)NC)nc2ccccc2c1=O | 0.7 | 0.62 | 26 | 0.9 | 8
O=C(CNc1ccc(C(F)(F)F)cc1[N+](=O)[O-])OCC(=O)c1ccccc1 | 0.4 | nt | 55* | 0.6 | 39
COc1cccc(N2C(=O)C3CCCN3C2c2ccc(N(C)C)cc2)c1 (stereo not given) | 0.6 | 0.6 | 37 | 0.6 | 38
CC(=O)SC(C)CC(=O)Nc1ccccc1 (stereo not given) | 0.8 | -2.1 | 21 | 0.3 | 71*
Cc1csc(=NC(=O)c2ccccc2)n1C | nt | 0.11 | nt | nt | nt
COc1ccc([C@H]2/C=C\CN(Cc3ccc(N(C)C)cc3)[C@@H](C)C(=O)N2Cc2ccc(F)cc2)cc1 | nt | 0.94 | nt | nt | nt
O=C(NCc1ccc(Cl)cc1)c1noc2c1CCCCC2 | 0.6 | -5* | 44 | 0.8 | 20
COc1ccc(N(C(=O)c2ccco2)C(C(=O)NC2CCCC2)c2cccs2)cc1OC (stereo not given) | nt | 1.4 | nt | nt | nt
O=S1(=O)C=C(SCc2cccc(Cl)c2)Nc2ccccc21 | 0.3 | nt | 74* | 0.1 | 86*
O=C(CCCn1c(=O)oc2ccccc21)N1CCc2ccccc2C1 | 1 | 0.23 | -1 | 0.2 | 75*
S=C1NC[C@H](c2ccccc2)N1CC1CCCCC1 | nt | 0.18 | nt | nt | nt
CCN(CC)CCCN(Cc1cc2cc(OC)ccc2[nH]c1=O)C(=O)Nc1ccc(F)cc1 | 0.2 | nt | 84* | 0.4 | 62*
CC(=O)Nc1ccc(NC(=O)C(C)OC(=O)CCC(=O)c2ccc(F)cc2)cc1 (stereo not given) | 0.3 | 0.61 | 69* | 0.3 | 72*
Cc1nnc2c3ccccc3c(-c3cccc4ccccc34)nn12 | 0.9 | -1.4 | 8 | 0.4 | 61*
COc1ccc(S(=O)(=O)N2CCC(C(=O)Nc3ccc4c(c3)OCCO4)CC2)cc1OC | 0.7 | -0.19 | 32 | 1.1 | -5
CCOC(=O)Nc1ccc2c(c1)Sc1ccccc1N2C(=O)CCN1CCOCC1 | 0.6 | nt | 37 | 0.4 | 60*
SMILES | CYP2C9 act | Cav3 T inh | CYP2C9 inhib | CYP2C19 activ | CYP2C19 inhib
Cc1c(C(=O)N2CCC(C)CC2)sc2ncnc(N(C)c3ccccc3)c12 | nt | -2.2 | nt | nt | nt
Cc1ccc(C2C3CSCC=C3C(C#N)=C(N)C2(C#N)C#N)cc1 (stereo not given) | 0.2 | -0.67 | 81* | 0.7 | 29
CCOc1cc(C#N)c(NC(=O)c2cccnc2)cc1OCC | 1 | nt | -3 | 1.1 | -10
Cc1cc2oc(C(=O)NCc3ccc4c(c3)OCO4)c(C)c2cc1C | 0.4 | 0.0034 | 55* | 0.5 | 49
CCOc1ccc2[nH]c(=O)c(CN(Cc3ccco3)Cc3nnnn3Cc3ccccc3)cc2c1 | 0.5 | -3.1 | 50* | 0.7 | 31
COc1cc(S(=O)(=O)N2CCN(C(=O)c3ccccc3F)CC2)c(OC)cc1NC(C)=O | 0.8 | 0.96 | 23 | 1 | 5
CCOC(=O)c1[nH]c2ccc(OC)cc2c1NC(=O)C(C)N1CCC2(CC1)OCCO2 (stereo not given) | 0.3 | 0.15 | 71* | 0.3 | 70*
Cc1ccc(N/C=C(/C#N)c2ccsc2)cc1 | 0.7 | -1.5 | 33 | 0.4 | 64*
c1ccc(OCc2nn3c(-c4ccco4)nnc3s2)cc1 | 0.5 | 0.55 | 49 | 0.3 | 67*
S=C(Nc1ccccc1)c1ccccn1 | 1 | -1.3 | 2 | 1 | 2
Cc1cc(C)n(CCCNC(=O)c2ccc(S(=O)(=O)NCc3ccco3)cc2)n1 | 0.5 | nt | 50* | 0.9 | 10
O=C(CSc1nnc(-c2cnccn2)n1Cc1ccco1)c1ccc(Cl)cc1 | 0.4 | -0.58 | 59* | 0.7 | 27
Nc1cc(C2CCCC2)nn1-c1ccccc1 | 0.7 | 1.3 | 35 | 0.1 | 92*
COc1ccc(C/C(O)=C(\C#N)c2nc3ccccc3[nH]2)cc1OC | 0.5 | 1.8 | 50* | 1 | -3
O=C(CSc1nc2ccsc2c(=O)n1NC(=O)c1ccccc1)Nc1nccs1 | nt | -0.39 | nt | nt | nt
COc1ccc(NC(=O)c2ccc(COc3ccccc3)o2)cc1 | 0.6 | -0.7 | 39 | 0.8 | 21
CC(C)c1ccc(C(=O)N2CCN(CCO)CC2)cc1 | 1 | 1.1 | -3 | 0.9 | 7
O=C1CCCc2ccccc2N1Cc1ccccc1Cl | 0.5 | nt | 46 | 0.1 | 88*
COc1ccc(-c2nc(-c3cccs3)c(-c3cccs3)[nH]2)cc1O | 0 | -2.7 | 96* | 0.1 | 88*
CS(=O)(=O)N1CCc2cc(C(=O)OCC(=O)c3ccccc3)ccc21 | 1.1 | -1.1 | -10 | 1.1 | -11
CCn1nnnc1-c1ccc(OC)c(S(=O)(=O)NCCc2ccccc2)c1 | 0.3 | 0.87 | 68* | 0.1 | 89*
O=C(Nc1nnc(C2CC2)s1)c1cccc(S(=O)(=O)N2CCc3ccccc32)c1 | 0.6 | 0.18 | 37 | 0.8 | 23
CCOCCCNC(=S)NNC(=O)CCn1nc(C)c(Br)c1C | 1.1 | -0.52 | -6 | 0.7 | 34
CCC(C(=O)Nc1cc(C)nn1-c1nc(C)cc(C)n1)c1ccccc1 (stereo not given) | 0.7 | -0.51 | 34 | 0.9 | 14
CC(=O)Nc1ccc(S(=O)(=O)Nc2ccc(S(=O)(=O)N3CCCC3)cc2)cc1 | nt | -0.12 | nt | nt | nt
SMILES | CYP2C9 act | Cav3 T inh | CYP2C9 inhib | CYP2C19 activ | CYP2C19 inhib
COC(=O)C1CSC(C(=O)OC)N1C(=O)Nc1ccc(Cl)c(Cl)c1 (stereo not given) | 0.3 | 0.3 | 67* | 0.4 | 61*
CCOc1cccc(C(=O)Nc2ccc3oc(Cc4ccc(Cl)cc4)nc3c2)c1 | 0.4 | -2.4 | 58* | 0.5 | 47
COc1ccc(OC)c(S(=O)(=O)NCc2cn3c(C)csc3n2)c1 | 1.2 | 0.13 | -19 | 1 | -1
CCOc1ccc(-c2nn(-c3ccccc3)cc2/C=C(\C#N)S(=O)(=O)c2ccccc2)cc1C | 0.7 | -3.1 | 29 | 1 | -2
CCOC(=O)C1=C(C)C(c2ccccc2)NC(=S)N1 (stereo not given) | 0.8 | 0.3 | 24 | 0.4 | 63*
Fc1ccc(SCCc2ccncc2)cc1 | 0.2 | -0.057 | 82* | 0 | 97*
